Test results published in PubChem BioAssay AID1159580 (chemical genetic matrix, 2015).
In all, about 5,500 compounds went through this assay and about 2,000 (36%) were called active. Roughly 18% stayed inconclusive and do not appear here. Rule as the data show it: active = normalized growth mostly below about 0.91 (no sharp cut-off); inconclusive = no clear call, values can overlap the other calls; inactive = mostly above about 0.92. Some of the results follow.

Assay: chemical genetic growth profiling, strain panel (AID 1159580);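 also: tested at 20 µM; growth read once vehicle control cultures reached saturation at 30 °C; 1 = growth at the plate median or of vehicle wells; lower values mean less growth of the strain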
Settings: growth OD

Measured: normalized growth

Cc1coc2ccccc2c1=O
inactive: S. cerevisiae deletion strains, locus YAL013W, strain DEP1, hits give low values 0.999 | S. cerevisiae deletion strains, locus YBR021W, strain FUR4, hits give low values 0.998 | S. cerevisiae deletion strains, locus YBR229C, strain ROT2, hits give low values 1.01 | S. cerevisiae deletion strains, locus YCL029C, strain bik1, hits give low values 1.02 | S. cerevisiae deletion strains, locus YDL035C, strain GPR1, hits give low values 1 | S. cerevisiae deletion strains, locus YDL074C, strain BRE1, hits give low values 1 | S. cerevisiae deletion strains, locus YDL101C, strain DUN1, hits give low values 1.01 | S. cerevisiae deletion strains, locus YDL134C, strain PPH21, hits give low values 1 | S. cerevisiae deletion strains, locus YDL185W, strain tfp1, hits give low values 1.01 | S. cerevisiae deletion strains, locus YDL192W, strain arf1, hits give low values 1.03 | S. cerevisiae deletion strains, locus YDR101C, strain arx1, hits give low values 1.01 | S. cerevisiae deletion strains, locus YDR150W, strain NUM1, hits give low values 1 | S. cerevisiae deletion strains, locus YDR162C, strain NBP2, hits give low values 1.01 | S. cerevisiae deletion strains, locus YDR318W, strain mcm21, hits give low values 1.02 | S. cerevisiae deletion strains, locus YDR388W, hits give low values 1.02 | S. cerevisiae deletion strains, locus YDR502C, strain sam2, hits give low values 1.02 | S. cerevisiae deletion strains, locus YEL061C, strain CIN8, hits give low values 1 | S. cerevisiae deletion strains, locus YER110C, hits give low values 1.03 | S. cerevisiae deletion strains, locus YER155C, strain BEM2, hits give low values 1.01 | S. cerevisiae deletion strains, locus YER167W, strain BCK2, hits give low values 1.01 | S. cerevisiae deletion strains, locus YGL078C, strain dbp3, hits give low values 1.02 | S. cerevisiae deletion strains, locus YGL086W, strain mad1, hits give low values 1.02 | S. cerevisiae deletion strains, locus YGL248W, strain PDE1, hits give low values 1 | S. cerevisiae deletion strains, locus YGR078C, strain PAC10, hits give low values 1.01 | S. cerevisiae deletion strains, locus YGR135W, strain pre9, hits give low values 1.01 | S. cerevisiae deletion strains, locus YGR229C, strain SMI1, hits give low values 0.991 | S. cerevisiae deletion strains, locus YGR252W, strain gcn5, hits give low values 1.03 | S. cerevisiae deletion strains, locus YHR030C, strain SLT2, hits give low values 0.997 | S. cerevisiae deletion strains, locus YHR079C, strain IRE1 (second series), hits give low values 1.02 | S. cerevisiae deletion strains, locus YHR094C, strain hxt1, hits give low values 1.02 | S. cerevisiae deletion strains, locus YHR129C, strain ARP1, hits give low values 1 | S. cerevisiae deletion strains, locus YHR200W, strain rpn10, hits give low values 1.03 | S. cerevisiae deletion strains, locus YIL066C, strain RNR3, hits give low values 1.01 | S. cerevisiae deletion strains, locus YIL073C, strain SPO22, hits give low values 1.09 | S. cerevisiae deletion strains, locus YIL125W, strain kgd1, hits give low values 1.03 | S. cerevisiae deletion strains, locus YIR030C, strain dcg1, hits give low values 1.03 | S. cerevisiae deletion strains, locus YJL095W, strain BCK1, hits give low values 0.988 | S. cerevisiae deletion strains, locus YJL134W, strain LCB3, hits give low values 0.999 | S. cerevisiae deletion strains, locus YJL168C, strain set2, hits give low values 1.03 | S. cerevisiae deletion strains, locus YJL187C, strain SWE1 (second series), hits give low values 1 | S. cerevisiae deletion strains, locus YJR043C, strain POL32, hits give low values 0.992 | S. cerevisiae deletion strains, locus YJR075W, strain HOC1, hits give low values 1 | S. cerevisiae deletion strains, locus YKL009W, strain mrt4, hits give low values 1.02 | S. cerevisiae deletion strains, locus YKL068W, hits give low values 1.01 | S. cerevisiae deletion strains, locus YKL085W, strain MDH1 (second series), hits give low values 1.01 | S. cerevisiae deletion strains, locus YKL085W, strain MDH1, hits give low values 1.01 | S. cerevisiae deletion strains, locus YKL190W, strain CNB1, hits give low values 1 | S. cerevisiae deletion strains, locus YKR001C, strain vps1, hits give low values 1.02 | S. cerevisiae deletion strains, locus YLR039C, strain RIC1, hits give low values 1.01 | S. cerevisiae deletion strains, locus YLR058C, strain SHM2, hits give low values 1 | S. cerevisiae deletion strains, locus YLR102C, strain apc9, hits give low values 1.04 | S. cerevisiae deletion strains, locus YLR262C, strain YPT6, hits give low values 1.01 | S. cerevisiae deletion strains, locus YLR268W, strain sec22, hits give low values 1.01 | S. cerevisiae deletion strains, locus YLR330W, strain CHS5, hits give low values 1.01 | S. cerevisiae deletion strains, locus YLR342W, strain FKS1 (second series), hits give low values 1.01 | S. cerevisiae deletion strains, locus YLR371W, strain rom2, hits give low values 1.03 | S. cerevisiae deletion strains, locus YLR418C, strain cdc73, hits give low values 1.01 | S. cerevisiae deletion strains, locus YML016C, strain PPZ1, hits give low values 1 | S. cerevisiae deletion strains, locus YML032C, strain rad52, hits give low values 1.05 | S. cerevisiae deletion strains, locus YML124C, strain tub3, hits give low values 1.02 | S. cerevisiae deletion strains, locus YMR078C, strain ctf18, hits give low values 1.03 | S. cerevisiae deletion strains, locus YMR223W, strain ubp8, hits give low values 1.02 | S. cerevisiae deletion strains, locus YMR263W, strain SAP30, hits give low values 0.998 | S. cerevisiae deletion strains, locus YMR307W, strain GAS1, hits give low values 1 | S. cerevisiae deletion strains, locus YNL067W, strain RPL9B, hits give low values 0.992 | S. cerevisiae deletion strains, locus YNL128W, strain TEP1, hits give low values 1.01 | S. cerevisiae deletion strains, locus YNL153C, strain GIM3, hits give low values 0.985 | S. cerevisiae deletion strains, locus YNL233W, strain BNI4, hits give low values 0.995 | S. cerevisiae deletion strains, locus YNL250W, strain rad50, hits give low values 1.03 | S. cerevisiae deletion strains, locus YNL271C, strain bni1, hits give low values 1.03 | S. cerevisiae deletion strains, locus YNL298W, strain CLA4, hits give low values 1.02 | S. cerevisiae deletion strains, locus YNL307C, strain MCK1, hits give low values 1.03 | S. cerevisiae deletion strains, locus YNL322C, strain KRE1, hits give low values 1 | S. cerevisiae deletion strains, locus YNR052C, strain pop2, hits give low values 1.04 | S. cerevisiae deletion strains, locus YOL006C, strain TOP1, hits give low values 0.974 | S. cerevisiae deletion strains, locus YOL012C, strain htz1 0.801 | S. cerevisiae deletion strains, locus YOL147C, strain pex11, hits give low values 1.02 | S. cerevisiae deletion strains, locus YOR061W, strain CKA2, hits give low values 1 | S. cerevisiae deletion strains, locus YOR069W, strain VPS5, hits give low values 0.998 | S. cerevisiae deletion strains, locus YOR136W, strain idh2, hits give low values 1.02 | S. cerevisiae deletion strains, locus YOR144C, strain elg1, hits give low values 1.01 | S. cerevisiae deletion strains, locus YOR184W, strain ser1, hits give low values 1.04 | S. cerevisiae deletion strains, locus YOR316C, strain cot1, hits give low values 1.02 | S. cerevisiae deletion strains, locus YPL055C, strain LGE1, hits give low values 1.01 | S. cerevisiae deletion strains, locus YPL241C, strain CIN2, hits give low values 1 | S. cerevisiae deletion strains, locus YPR119W, strain clb2, hits give low values 1.03 | S. cerevisiae deletion strains, locus YPR141C, strain kar3, hits give low values 1.03 | S. cerevisiae deletion strains, locus YPR163C, strain tif3, hits give low values 1.03 | S. cerevisiae deletion strains, locus YPR167C, strain met16, hits give low values 1.03 | S. cerevisiae deletion strains, strain wtn01, hits give low values 1.03 | S. cerevisiae strains, strain wild type, hits give low values 1
